# Laboratory results taken from the supplement of paper PMC12282887.
# ± gives the standard deviation of the averaged measurements.
# What was measured:
# Assay in all cases: promoter activity interaction Z-score (Lux/OD deviation from empty-vector control); higher = stronger promoter induction by the compound
# [1] = system: E. coli BW25113 acrABp lux reporter
# Procedure, shortened: (§1)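 Every compound was given at four 1:2 dilutions, in biological duplicates, to E. coli BW25113 carrying low-copy luxCDABE promoter reporters in wild-type or single-gene deletion backgrounds. Growth in 40 µl LB Lennox in 384-well plates at 37°C was followed by OD600 and luminescence readings every 30 min for 12 h, integrated over 0–8 h for wild type and 1–9 h for deletion strains, with wells below 10% of the median growth value excluded. Scores are Z-transformed residuals of growth-normalised luminescence fitted against a control.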
# [2] = system: E. coli BW25113 marRABp lux reporter
# Procedure, shortened: as §1
# [3] = system: E. coli BW25113 micFp lux reporter
# Procedure, shortened: as §1
# [4] = system: E. coli BW25113 ompFp lux reporter
# Procedure, shortened: as §1
# [5] = 0.062 µg/ml, genetic background: wild type
# [6] = 0.062 µg/ml, genetic background: ΔmarA
# [7] = 0.062 µg/ml, genetic background: Δrob
# [8] = 0.062 µg/ml, genetic background: ΔsoxS
# [9] = 0.12 µg/ml, genetic background: wild type
# [10] = 0.12 µg/ml, genetic background: ΔmarA
# [11] = 0.12 µg/ml, genetic background: Δrob
# [12] = 0.12 µg/ml, genetic background: ΔsoxS
# [13] = 0.25 µg/ml, genetic background: wild type
# [14] = 0.25 µg/ml, genetic background: ΔmarA
# [15] = 0.25 µg/ml, genetic background: Δrob
# [16] = 0.25 µg/ml, genetic background: ΔsoxS
# [17] = 0.49 µg/ml, genetic background: wild type
# [18] = 0.49 µg/ml, genetic background: ΔmarA
# [19] = 0.49 µg/ml, genetic background: Δrob
# [20] = 0.49 µg/ml, genetic background: ΔsoxS
smiles,measurement,setting,value
CN(C)c1ccc(O)c2c1C[C@H]1C[C@H]3[C@H](N(C)C)C(O)=C(C(N)=O)C(=O)[C@@]3(O)C(O)=C1C2=O [Minocycline],promoter activity interaction Z-score,[1]; [5],-0.0516 ± 0.1
same,promoter activity interaction Z-score,[1]; [6],0.0987 ± 0.99
same,promoter activity interaction Z-score,[1]; [7],0.189 ± 0.07
same,promoter activity interaction Z-score,[1]; [8],-0.577 ± 0.76
same,promoter activity interaction Z-score,[1]; [9],0.0573 ± 0.042
same,promoter activity interaction Z-score,[1]; [10],0.356 ± 1.1
same,promoter activity interaction Z-score,[1]; [11],0.339 ± 0.34
same,promoter activity interaction Z-score,[1]; [12],0.263 ± 0.16
same,promoter activity interaction Z-score,[1]; [13],0.223 ± 0.18
same,promoter activity interaction Z-score,[1]; [14],0.273 ± 0.88
same,promoter activity interaction Z-score,[1]; [15],0.387 ± 0.58
same,promoter activity interaction Z-score,[1]; [16],0.196 ± 0.47
same,promoter activity interaction Z-score,[1]; [17],2.47 ± 0.56
same,promoter activity interaction Z-score,[1]; [18],0.55 ± 0.59
same,promoter activity interaction Z-score,[1]; [19],2.62 ± 0.41
same,promoter activity interaction Z-score,[1]; [20],2.95 ± 1.3
same,promoter activity interaction Z-score,[2]; [5],-0.0844 ± 0.21
same,promoter activity interaction Z-score,[2]; [6],0.0361 ± 0.21
same,promoter activity interaction Z-score,[2]; [7],0.129 ± 0.094
same,promoter activity interaction Z-score,[2]; [8],-0.0813 ± 0.0076
same,promoter activity interaction Z-score,[2]; [9],0.341 ± 0.081
same,promoter activity interaction Z-score,[2]; [10],0.0649 ± 0.098
same,promoter activity interaction Z-score,[2]; [11],0.115 ± 0.4
same,promoter activity interaction Z-score,[2]; [12],0.221 ± 0.22
same,promoter activity interaction Z-score,[2]; [13],0.449 ± 0.55
same,promoter activity interaction Z-score,[2]; [14],0.264 ± 0.17
same,promoter activity interaction Z-score,[2]; [15],0.436 ± 0.19
same,promoter activity interaction Z-score,[2]; [16],0.173 ± 0.13
same,promoter activity interaction Z-score,[2]; [17],3.58 ± 0.53
same,promoter activity interaction Z-score,[2]; [18],3.1 ± 1.2
same,promoter activity interaction Z-score,[2]; [19],1.07 ± 0.62
same,promoter activity interaction Z-score,[2]; [20],2.67 ± 0.47
same,promoter activity interaction Z-score,[3]; [5],0.172 ± 0.028
same,promoter activity interaction Z-score,[3]; [6],-0.151 ± 0.19
same,promoter activity interaction Z-score,[3]; [7],0.0108 ± 0.022
same,promoter activity interaction Z-score,[3]; [8],-0.429 ± 0.019
same,promoter activity interaction Z-score,[3]; [9],0.33 ± 0.72
same,promoter activity interaction Z-score,[3]; [10],-0.0481 ± 0.0079
same,promoter activity interaction Z-score,[3]; [11],-0.075 ± 0.12
same,promoter activity interaction Z-score,[3]; [12],0.127 ± 0.026
same,promoter activity interaction Z-score,[3]; [13],0.933 ± 0.82
same,promoter activity interaction Z-score,[3]; [14],-0.106 ± 0.069
same,promoter activity interaction Z-score,[3]; [15],0.138 ± 0.07
same,promoter activity interaction Z-score,[3]; [16],-0.0781 ± 0.17
same,promoter activity interaction Z-score,[3]; [17],1.77 ± 1.9
same,promoter activity interaction Z-score,[3]; [18],0.182 ± 0.15
same,promoter activity interaction Z-score,[3]; [19],0.0732 ± 0.00089
same,promoter activity interaction Z-score,[3]; [20],0.743 ± 0.81
same,promoter activity interaction Z-score,[4]; [5],0.0637 ± 0.43
same,promoter activity interaction Z-score,[4]; [6],-0.699 ± 0.25
same,promoter activity interaction Z-score,[4]; [7],0.129 ± 0.49
same,promoter activity interaction Z-score,[4]; [8],-0.457 ± 0.12
same,promoter activity interaction Z-score,[4]; [9],0.41 ± 0.83
same,promoter activity interaction Z-score,[4]; [10],0.0821 ± 0.38
same,promoter activity interaction Z-score,[4]; [11],0.365 ± 0.77
same,promoter activity interaction Z-score,[4]; [12],0.49 ± 0.25
